Screening data from PubChem BioAssay.
COUP-TFII inh = NR2F2 (human) inhibition, primary screen. AID 686940. inhibition, % at 8.6 µM. HEK293T NGFI-A luciferase reporter, luminescence. 0.7% of 370,000 active;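 active means inhibition above a per-plate cutoff, mean inhibition of test wells between control levels plus 3 SD, cut at about 38% in these data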;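 further: cells cotransfected with COUP-TFII expression vector driving the NGFI-A reporter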
NR5A2 inv ag = inverse agonists of human LRH-1 (NR5A2). O00482. HEK293T StAR-luciferase reporter, LRH-1 transfected, 24 h. inhibition, % at 3.6 µM. 0.13% of 360,000 active;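 active means inhibition above the mean inhibition of all tested compounds plus 3 SD, cut at about 73% in these data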
SRC1 inh = human NCOA1 inhibition; HEK293 GAL4-SRC1 luciferase reporter, luminescence; inhibition, % at 3.6 µM; AID 588354; 0.12% of 360,000 active;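 active means inhibition above the campaign mean plus 3 SD, with each screening campaign given its own cutoff, cut at about 60% in these data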
SRC2 inh = human SRC2 (NCOA2) inhibition; Q15596; HEK293 GAL4-SRC2 luciferase reporter, luminescence; inhibition, % at 9 µM; 0.17% of 370,000 active; AID 651957;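 active means inhibition above the mean inhibition of all tested compounds plus 3 SD, set per campaign, cut at about 52% in these data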
Target sequence (Q15596 whole entry, looked up, the tested form may be a part): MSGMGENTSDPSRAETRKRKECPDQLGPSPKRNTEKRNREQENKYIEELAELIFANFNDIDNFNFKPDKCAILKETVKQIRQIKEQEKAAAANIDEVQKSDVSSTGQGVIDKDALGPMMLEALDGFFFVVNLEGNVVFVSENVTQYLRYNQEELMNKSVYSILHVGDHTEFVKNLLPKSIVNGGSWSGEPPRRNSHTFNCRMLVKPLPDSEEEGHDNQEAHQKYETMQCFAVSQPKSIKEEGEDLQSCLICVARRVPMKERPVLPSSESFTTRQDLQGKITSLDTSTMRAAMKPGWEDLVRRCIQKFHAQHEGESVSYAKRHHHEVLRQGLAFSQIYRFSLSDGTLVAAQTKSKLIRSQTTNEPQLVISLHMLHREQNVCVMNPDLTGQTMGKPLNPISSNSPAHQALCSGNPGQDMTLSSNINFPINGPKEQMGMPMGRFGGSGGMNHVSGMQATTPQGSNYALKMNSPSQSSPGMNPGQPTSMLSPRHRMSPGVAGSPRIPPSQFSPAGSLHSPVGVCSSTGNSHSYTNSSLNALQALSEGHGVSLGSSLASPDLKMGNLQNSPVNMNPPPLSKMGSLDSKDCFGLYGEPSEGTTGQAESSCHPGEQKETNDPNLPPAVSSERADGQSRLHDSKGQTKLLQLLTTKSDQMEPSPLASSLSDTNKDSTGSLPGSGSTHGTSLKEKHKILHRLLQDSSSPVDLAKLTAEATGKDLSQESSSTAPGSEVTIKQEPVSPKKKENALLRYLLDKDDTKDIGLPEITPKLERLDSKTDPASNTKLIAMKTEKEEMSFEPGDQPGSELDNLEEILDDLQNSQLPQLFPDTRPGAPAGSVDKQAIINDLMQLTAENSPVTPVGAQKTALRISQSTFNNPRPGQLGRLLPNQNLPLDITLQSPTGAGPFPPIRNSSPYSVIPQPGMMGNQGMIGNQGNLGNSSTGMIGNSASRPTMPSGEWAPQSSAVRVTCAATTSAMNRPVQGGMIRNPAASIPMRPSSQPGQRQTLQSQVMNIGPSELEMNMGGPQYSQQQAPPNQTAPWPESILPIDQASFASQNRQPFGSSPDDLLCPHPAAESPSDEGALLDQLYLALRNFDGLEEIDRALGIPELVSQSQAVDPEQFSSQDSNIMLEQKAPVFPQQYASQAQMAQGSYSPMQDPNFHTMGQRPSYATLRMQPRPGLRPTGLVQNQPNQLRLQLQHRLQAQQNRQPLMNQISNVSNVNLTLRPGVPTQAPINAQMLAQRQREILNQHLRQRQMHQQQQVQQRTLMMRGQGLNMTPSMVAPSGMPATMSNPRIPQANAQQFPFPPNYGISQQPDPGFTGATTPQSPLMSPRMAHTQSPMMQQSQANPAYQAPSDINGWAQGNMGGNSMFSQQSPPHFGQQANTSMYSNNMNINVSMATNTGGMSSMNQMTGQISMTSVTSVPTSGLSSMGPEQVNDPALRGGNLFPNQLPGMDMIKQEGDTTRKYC
NCOA3 inh = human NCOA3 inhibition; 0.17% of 360,000 active; HEK293 GAL4-SRC3 luciferase reporter, luminescence; inhibition, % at 3.6 µM; AID 588352;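 active means inhibition above a per-campaign cutoff, the mean of all compounds plus 3 SD, cut at about 60% in these data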;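 further: higher means less SRC3-driven luciferase light from the GAL4 reporter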
GalR3 antag = antagonists of human GalR3; 0.44% of 360,000 active; inhibition, % at 3 µM; O60755; HEK293 GalR3-CNG cAMP membrane potential fluorescence; galR3 body fused to GalR1 C-terminus;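 active means inhibition above the screen-wide average plus 3 SD, cut at about 13% in these data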;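 further: forskolin and galanin both at EC90 stimulate the cells; cAMP rise reported by CNG channel membrane potential dye signal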
GalR3 antag conf = confirmation of human galanin receptor 3 antagonists | shares compounds with GalR3 antag | HEK293 GalR3 CNG cAMP biosensor, membrane potential fluorescence; galR3 fused to GalR1 carboxy tail; challenged with forskolin and galanin at EC90 | inhibition, % at 3 µM | 59% of 1,600 active;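 active means inhibition above the primary screen's cutoff, the mean inhibition of all screened compounds plus 3 SD, cut at about 13% in these data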
CNG parental = counter-screen for GalR3 antagonists: nonspecific agonists in parental HEK-CNG cells; activation, % at 3 µM; 10% of 1,600 active; shares compounds with GalR3 antag; AID 652268; HEK293-CNG parental cells, cAMP membrane potential fluorescence; normalised: DMSO wells 0%, forskolin wells 100%; in the data active means activation above about 1.3%
Of the large screens only hits and unclear results are named; the others gave an inactive call (follow-up assays come after a bar, where shown). Most compounds without a hit are left out; they make up all but 1.1% or so of the library.

CCOC(=O)[C@@]12CCCC=C1N(CCc1ccc(Cl)cc1)C(=O)[C@H]2CC(=O)NCc1ccccc1	none (no result: NR5A2 inv ag, SRC1 inh, NCOA3 inh, GalR3 antag)
CCOC(=O)c1ccc(NC(=O)c2nc[nH]c2C(=O)NC2CCN(C(=O)OC(C)(C)C)CC2)cc1	GalR3 antag 17 | GalR3 antag conf inactive | CNG parental inactive
COc1cc(/C=N/n2cnnc2)ccc1OCc1ccc(C)cc1	GalR3 antag 59 | GalR3 antag conf 44 | CNG parental inactive
COc1cccc2[nH]c3c(N4CCC(C)CC4)ncnc3c12	GalR3 antag 86 | GalR3 antag conf 96 | CNG parental inactive
Cc1ccc(C)c(NC(=O)CN2C(=O)CCSc3ccccc32)c1	none (no result: NR5A2 inv ag, SRC1 inh, NCOA3 inh, GalR3 antag)
COc1ccc(CNS(=O)(=O)/C=C/c2ccc(OC)cc2CNC(=O)OC(C)(C)C)cc1	none (no result: NR5A2 inv ag, SRC1 inh, NCOA3 inh, GalR3 antag)
COc1ccc(S(=O)(=O)Nc2ccc(Cc3ccncc3)cc2)cc1OC	none
CCN(CC(=O)NCCCN1CCOCC1)S(=O)(=O)c1ccc(Cl)cc1	none
COC(=O)[C@H]1C[C@@]2(N3CCCCC3)c3ccccc3N(S(=O)(=O)c3ccccc3)[C@H]2N1	none (no result: NR5A2 inv ag, SRC1 inh, NCOA3 inh, GalR3 antag)
CC1(C)CC(=O)c2sc(N3CCCCC3)nc2C1	none
CC(C)C(C#CC1CC1)NCc1ccc2c(c1)OCO2 (stereo unspecified)	none (no result: NR5A2 inv ag, SRC1 inh, NCOA3 inh, GalR3 antag)
CCOC(=O)CC[C@@H]1CC[C@]2(CCCN(C(=O)C3CCCC3)C2)O1	none (no result: NR5A2 inv ag, SRC1 inh, NCOA3 inh, GalR3 antag)
CC(C)c1csc(CN2CCC(CO)(Cc3cccc(F)c3)CC2)n1	GalR3 antag 13 | GalR3 antag conf inactive | CNG parental inactive
CC(C)c1ccc(NC(=O)c2ccc(-c3ccnn3C)c3ccoc23)cc1	none (no result: COUP-TFII inh, SRC2 inh, GalR3 antag)
Nc1nc(Cl)nc2c1ncn2[C@H]1C[C@H](O)[C@@H](CO)O1	GalR3 antag 49 | GalR3 antag conf 57 | CNG parental 1.3
COC(C[C@H]1O[C@H]1[C@H](O)[C@H](C)OCc1ccccc1)OC	none (no result: GalR3 antag) | GalR3 antag conf inactive | CNG parental inactive
CC(=O)Nc1ccc(NC(=O)c2csc([C@@H]3C[C@H](O)[C@@H](CO)O3)n2)cc1	none
Cc1ccc(OCC(=O)OCC(=O)Nc2sccc2C(N)=O)cc1C	GalR3 antag 27 | GalR3 antag conf inactive | CNG parental inactive
Cc1[nH]c2ccccc2c1CCN(Cc1cccs1)C(=O)Nc1cccc2c1OCO2	none (no result: NR5A2 inv ag, SRC1 inh, NCOA3 inh, GalR3 antag)
Cc1occc1-c1nnc(SCCNCCO)o1	GalR3 antag 15 | GalR3 antag conf inactive | CNG parental inactive
COC(=O)N1C[C@H](OC)[C@H]2C[C@@H]1c1ccccc1O2	none (no result: NR5A2 inv ag, SRC1 inh, NCOA3 inh)
CC1CCN(C(=O)/C(=C\c2cccs2)NC(=O)c2ccccc2)CC1	GalR3 antag 19 | GalR3 antag conf inactive | CNG parental inactive
CC(C)C[C@@H]1NC(=O)[C@H]2C[C@@]3(C)c4ccccc4N[C@H]3N2C1=O	none (no result: NR5A2 inv ag, SRC1 inh, NCOA3 inh, GalR3 antag)
CCOC(=O)/C(C#N)=C/c1cn(CCC(=O)O)nc1-c1ccc(OC)cc1	GalR3 antag 14 | GalR3 antag conf inactive | CNG parental inactive
COc1ccccc1NC(=O)OC1CCC12CCCCC2 (stereo unspecified)	none (no result: NR5A2 inv ag, SRC1 inh, NCOA3 inh, GalR3 antag)
Cc1ccc(-c2csc(N/N=C/c3ccco3)n2)cc1	none
CCCc1ccccc1OCCNC(=O)c1cc(=O)n(C)c(=O)n1C	GalR3 antag 15.9 | GalR3 antag conf inactive | CNG parental inactive
COc1cc(C2c3c(-c4cc(Cl)c(C)cc4O)n[nH]c3C(=O)N2Cc2cccnc2)ccc1O (stereo unspecified)	GalR3 antag 33 | GalR3 antag conf 24 | CNG parental inactive
COc1cccc(/C=C/C(=O)OCC(=O)Nc2nnc(-c3ccccc3)o2)c1OC	GalR3 antag 13 | GalR3 antag conf inactive | CNG parental inactive
Cc1ccc(NC(=O)Cn2cc(C=O)c3ccccc32)cc1	none
COC(=O)COc1cccc(NC(=O)c2cccc(C)c2)c1	GalR3 antag 19.8 | GalR3 antag conf 57.1 | CNG parental inactive
COc1ccc(CCNC(=O)COC(=O)/C=C/c2cccs2)cc1	none (no result: GalR3 antag) | GalR3 antag conf inactive | CNG parental inactive
CS(=O)(=O)N1CCN(c2ccc([N+](=O)[O-])cc2C(F)(F)F)CC1	GalR3 antag 18 | GalR3 antag conf 14 | CNG parental inactive
CN(CCOC(=O)c1cc2ccccc2o1)C1CN(Cc2cn(Cc3ccccc3C(F)(F)F)nn2)S(=O)(=O)C1 (stereo unspecified)	none (no result: NR5A2 inv ag, SRC1 inh, NCOA3 inh, GalR3 antag)
CCn1cc([N+](=O)[O-])c(C(=O)N2N=C(c3ccc(Cl)c(Cl)c3)CC2c2ccccc2O)n1 (stereo unspecified)	GalR3 antag 14.7 | GalR3 antag conf 19.6 | CNG parental inactive
COc1ccc(OCc2cccc(C(=O)Nc3ccc(CN4CCCCC4)cc3)c2)cc1	GalR3 antag 12.8 | GalR3 antag conf 35.4 | CNG parental 2.0
CCCCCC(O)C=CC1C(O)CC(O)C1CC=CCCCC(=O)O (stereo unspecified)	GalR3 antag 96 | GalR3 antag conf 95 | CNG parental inactive
Clc1cccc(CNCCNCc2cccc(Cl)c2)c1	GalR3 antag 22 | GalR3 antag conf inactive | CNG parental 2.5
CC(C)OCCCNC(=O)C1CCC(CNS(=O)(=O)c2ccccc2)CC1 (stereo unspecified)	GalR3 antag 26 | GalR3 antag conf inactive | CNG parental inactive
CC(=O)c1c(C)[nH]c(C(=O)OCC(=O)Nc2cccc(S(=O)(=O)N(C)C)c2)c1C	none
COC(=O)[C@]12C[C@H](CC(=O)NCc3ccc(C)o3)C(=O)N(CCc3ccc(OC)c(OC)c3)C1=C[C@H](C1CCCC1)O[C@@H]2C	none (no result: NR5A2 inv ag, SRC1 inh, NCOA3 inh, GalR3 antag)
Cc1ccc(C2CCC3(CCC(=O)N3CCO)CC2)cc1 (stereo unspecified)	none (no result: NR5A2 inv ag, SRC1 inh, NCOA3 inh, GalR3 antag)
CCN(CC(=O)Nc1ccc2c(c1)OCCO2)C(=O)/C=C/c1ccc(F)cc1	GalR3 antag 13 | GalR3 antag conf 28 | CNG parental 2.4
CN(C)CCCNC(=O)c1ccc(Cl)c(S(=O)(=O)N2CCCCCC2)c1	none
Cc1ccc(Nc2ccc(C(=O)O)cc2N)cc1	GalR3 antag 15 (no result: NR5A2 inv ag, SRC1 inh, NCOA3 inh) | GalR3 antag conf inactive | CNG parental inactive
COC(=O)C1CN(Cc2cn(Cc3ccc(OC)cc3)nn2)CCS(=O)(=O)N1Cc1ccc(OC)cc1 (stereo unspecified)	none (no result: NR5A2 inv ag, SRC1 inh, NCOA3 inh, GalR3 antag)
NC(=O)c1ccc(NC(=O)c2ccc(COc3ccccc3Br)cc2)cc1	none
Cc1onc(-c2ccccc2)c1-c1nc2ccccc2c(=O)o1	GalR3 antag 16 | GalR3 antag conf 13 | CNG parental 2.0
